Active and inactive are the calls of the source.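 The calls were made as follows, unless noted: active = fluorescence slope higher than the sample average by over 3 SD (cut at about -0.22 in these data, passing the limit was not always enough); inactive = the rest.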
The compounds below were run against Voltage-gated potassium channel subunit beta-2 (Rattus norvegicus) (UniProt P62483) (assay: KvBeta enzyme negative modulators, primary screen, biochemical, NADPH fluorescence (AID 622;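 also: slope of raw intensity against log time taken from 70 to 1610 s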)). Settings: recombinant KvBeta, 4-cyanobenzaldehyde reduction, at 10 µM, hits give high values.
Sequence of Voltage-gated potassium channel subunit beta-2 (Rattus norvegicus) (P62483 whole entry, looked up): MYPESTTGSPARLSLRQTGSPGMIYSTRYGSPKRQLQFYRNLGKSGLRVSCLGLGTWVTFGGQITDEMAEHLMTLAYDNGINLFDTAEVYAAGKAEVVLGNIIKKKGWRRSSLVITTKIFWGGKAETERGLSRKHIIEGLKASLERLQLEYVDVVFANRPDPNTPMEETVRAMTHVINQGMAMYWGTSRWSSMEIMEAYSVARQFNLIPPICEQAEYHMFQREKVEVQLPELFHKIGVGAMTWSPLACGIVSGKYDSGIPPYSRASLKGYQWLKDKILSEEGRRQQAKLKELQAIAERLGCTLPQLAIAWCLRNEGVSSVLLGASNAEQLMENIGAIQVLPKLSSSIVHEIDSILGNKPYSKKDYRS
For `CC(=O)Nc1cc2c(nc1C)nc(C)n2Cc1ccc(Br)cc1`, the fluorescence slope was -0.526 (inactive).
With `COc1ccc(C(C)N2CC34C=CC(O3)C(C(=O)OCC(C)C)C4C2=O)cc1` (stereo not given) the fluorescence slope was -0.541 (inactive).
`COc1ccc2nc3oc(C(=O)NC4CCN(Cc5ccccc5)CC4)cc3cc2c1` was tested, and the fluorescence slope was -0.122 (active).
`CN(C)c1ccc(-c2nn3c(-c4ccc(Cl)cc4Cl)nnc3s2)cc1` was tested, and the fluorescence slope was -0.552 (inactive).
With `COc1ccc(S(=O)(=O)NC(C)C(=O)Nc2cccc(C(C)=O)c2)cc1` (stereo not given) the fluorescence slope was -0.402 (inactive).
With `O=C(Nc1cccc2ccccc12)N1CCN(c2ccccc2)CC1` the fluorescence slope was -0.525 (inactive).
With `O=c1ccc2cc3c([nH]c4ccc(Br)cc43)oc-2c1O` the fluorescence slope was -0.596 (inactive).
For `CCCCSc1cc(C)nc2ncnn12`, the fluorescence slope was -0.492 (inactive).
`CCN1C(=O)CC(N2CCC(Nc3ccc(F)cc3)CC2)C1=O` (stereo not given) was tested, and the fluorescence slope was -0.541 (inactive).
With `CCOc1ccccc1NC(=O)CCSc1nc2n[nH]c(C)c2c(=N)n1-c1ccccc1Cl` the fluorescence slope was -0.417 (inactive).
With `c1ccc(-n2c(Sc3cnccn3)nnc2-c2cccs2)cc1` the fluorescence slope was -0.612 (inactive).
In the case of `C=C(C)Cn1c(N2CC(C)CC(C)C2)nc2c1c(=O)[nH]c(=O)n2C` (stereo not given), the fluorescence slope is reported as -0.421 (inactive).
With `CCC1(C(=O)OC)NC(c2cccc(F)c2)C2C(=O)N(C)C(=O)C21` (stereo not given) the fluorescence slope was -0.272 (inactive).
With `Cc1ccccc1-n1c(SCc2c(C)noc2C)nnc1-c1ccncc1` the fluorescence slope was -0.304 (inactive).
`COC(=O)C1=C(C)n2nnnc2NC1c1ccc(Cl)cc1` (stereo not given) was tested, and the fluorescence slope was -0.367 (inactive).
With `CCc1ccc(C2CC(c3ccccc3)n3ncnc3N2)cc1` (stereo not given) the fluorescence slope was -0.586 (inactive).
`CCN(C(=O)c1cn(C)c(=O)c2cc(OC)c(OC)cc12)c1ccccc1C` was tested, and the fluorescence slope was -0.59 (inactive).
For `COc1ccccc1-n1c(C)nnc1SCC(=O)Nc1cccc(C(C)=O)c1`, the fluorescence slope was -0.355 (inactive).
For `O=C(Nc1ccc(N2CCOCC2)c(Cl)c1)c1ccc(Br)o1`, the fluorescence slope was -0.497 (inactive).
In the case of `Cc1cccc(-n2c(=O)cc(N3CCN(c4ccc(F)cc4)CC3)[nH]c2=O)c1`, the fluorescence slope is reported as -0.448 (inactive).
For `N#CCCN1CCN(S(=O)(=O)c2ccc(S(=O)(=O)NC3CCCC3)cc2)CC1`, the fluorescence slope was -0.624 (inactive).
With `O=C(c1ccccc1Br)N1CCN(c2ccccc2)CC1` the fluorescence slope was -0.488 (inactive).
For `O=C(Cc1cccs1)NCc1ccc(F)cc1`, the fluorescence slope was -0.408 (inactive).
For `CCn1c(SCC(=O)NC)nnc1C(C)C`, the fluorescence slope was -0.307 (inactive).
With `O=C(C1CCC(N2C(=O)C3CC=CCC3C2=O)CC1)N1CCCCC1` (stereo not given) the fluorescence slope was -0.356 (inactive).
In the case of `O=C1CC(c2ccccc2)Cc2nc(N3CCc4ccccc43)ncc21` (stereo not given), the fluorescence slope is reported as -0.0564 (inactive).
`Cc1nc2cc(Cl)ccc2n1CCO` was tested, and the fluorescence slope was -0.565 (inactive).
`O=C(CCCc1cccs1)Nc1nc2c(s1)CCCC2` was tested, and the fluorescence slope was -0.461 (inactive).
For `O=C(CN1C(=O)CCS(=O)(=O)c2ccccc21)NCc1ccc(F)cc1`, the fluorescence slope was -0.395 (inactive).
With `CCN1C(=O)c2cccc3c(NC(=O)c4ccc(S(=O)(=O)N(C)C)cc4)ccc1c23` the fluorescence slope was -0.319 (inactive).
`Cc1oc(-c2cccc(Cl)c2)nc1CN1CCC(C(=O)N2CCN(c3ccccc3F)CC2)CC1` was tested, and the fluorescence slope was -0.552 (inactive).
In the case of `C=CCOc1ccc(/C=N/n2cncn2)cc1OC`, the fluorescence slope is reported as -0.58 (inactive).
`Cc1ccc(-c2csc3ncn(-n4c(C)ccc4C)c(=O)c23)o1` was tested, and the fluorescence slope was -0.468 (inactive).
For `c1ccc2c(c1)CNC1(CCCCC1)C2`, the fluorescence slope was -0.552 (inactive).
For `COc1cc(C2CC(=O)NC3=C2C(=O)CC(C)(C)C3)ccc1O` (stereo not given), the fluorescence slope was -0.41 (inactive).
For `c1cncc(-c2nnc3n2N=C(c2cccs2)CS3)c1`, the fluorescence slope was -0.331 (inactive).
For `COC(=O)CCn1nnc(-c2cccs2)n1`, the fluorescence slope was -0.598 (inactive).
`O=C(CCn1c(=O)sc2ccccc21)Nc1nccs1` was tested, and the fluorescence slope was -0.618 (inactive).
For `COc1ccc(N(CC(=O)O)S(=O)(=O)c2ccc(OC)c(OC)c2)cc1`, the fluorescence slope was -0.475 (inactive).
For `CCC(C)NC(=O)C1c2cc(OC)c(OC)cc2C(=O)N(C)C1c1ccc(OC)cc1` (stereo not given), the fluorescence slope was -0.539 (inactive).

Each compound was assayed against Voltage-gated potassium channel subunit beta-2 (Rattus norvegicus) (UniProt P62483) (assay: KvBeta positive modulators, primary screen, biochemical, NADPH fluorescence (AID 623;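 active = NADPH fluorescence slope more negative than the mean of all samples by about 3 SD, 99.7% confidence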;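 also: fluorescence intensity change per second fitted from 20 to 320 s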)). Settings: Recombinant KvBeta, NADPH fluorescence decrease slope, 10 min; at 10 µM; hits give low values.
In the case of `CC(=O)Nc1cc2c(nc1C)nc(C)n2Cc1ccc(Br)cc1`, the NADPH fluorescence slope is reported as -0.000178 (inactive).
`COc1ccc(C(C)N2CC34C=CC(O3)C(C(=O)OCC(C)C)C4C2=O)cc1` (stereo not given) was tested, and the NADPH fluorescence slope was -4.3e-05 (inactive).
`COc1ccc2nc3oc(C(=O)NC4CCN(Cc5ccccc5)CC4)cc3cc2c1` was tested, and the NADPH fluorescence slope was -8.2e-06 (inactive).
With `CN(C)c1ccc(-c2nn3c(-c4ccc(Cl)cc4Cl)nnc3s2)cc1` the NADPH fluorescence slope was -3.3e-05 (inactive).
In the case of `COc1ccc(S(=O)(=O)NC(C)C(=O)Nc2cccc(C(C)=O)c2)cc1` (stereo not given), the NADPH fluorescence slope is reported as -2.7e-05 (inactive).
`O=C(Nc1cccc2ccccc12)N1CCN(c2ccccc2)CC1` was tested, and the NADPH fluorescence slope was -2.7e-05 (inactive).
For `O=c1ccc2cc3c([nH]c4ccc(Br)cc43)oc-2c1O`, the NADPH fluorescence slope was -5.1e-05 (inactive).
For `CCCCSc1cc(C)nc2ncnn12`, the NADPH fluorescence slope was 3.1e-05 (inactive).
`CCN1C(=O)CC(N2CCC(Nc3ccc(F)cc3)CC2)C1=O` (stereo not given) was tested, and the NADPH fluorescence slope was 6.8e-06 (inactive).
With `CCOc1ccccc1NC(=O)CCSc1nc2n[nH]c(C)c2c(=N)n1-c1ccccc1Cl` the NADPH fluorescence slope was -4.1e-05 (inactive).
In the case of `c1ccc(-n2c(Sc3cnccn3)nnc2-c2cccs2)cc1`, the NADPH fluorescence slope is reported as -1.5e-05 (inactive).
For `C=C(C)Cn1c(N2CC(C)CC(C)C2)nc2c1c(=O)[nH]c(=O)n2C` (stereo not given), the NADPH fluorescence slope was -1.7e-05 (inactive).
In the case of `CCC1(C(=O)OC)NC(c2cccc(F)c2)C2C(=O)N(C)C(=O)C21` (stereo not given), the NADPH fluorescence slope is reported as -5.7e-05 (inactive).
For `Cc1ccccc1-n1c(SCc2c(C)noc2C)nnc1-c1ccncc1`, the NADPH fluorescence slope was -5.4e-05 (inactive).
For `COC(=O)C1=C(C)n2nnnc2NC1c1ccc(Cl)cc1` (stereo not given), the NADPH fluorescence slope was 1.8e-05 (inactive).
In the case of `CCc1ccc(C2CC(c3ccccc3)n3ncnc3N2)cc1` (stereo not given), the NADPH fluorescence slope is reported as -3.4e-05 (inactive).
For `CCN(C(=O)c1cn(C)c(=O)c2cc(OC)c(OC)cc12)c1ccccc1C`, the NADPH fluorescence slope was -2.6e-05 (inactive).
In the case of `COc1ccccc1-n1c(C)nnc1SCC(=O)Nc1cccc(C(C)=O)c1`, the NADPH fluorescence slope is reported as -8e-06 (inactive).
With `O=C(Nc1ccc(N2CCOCC2)c(Cl)c1)c1ccc(Br)o1` the NADPH fluorescence slope was -0.000111 (inactive).
`Cc1cccc(-n2c(=O)cc(N3CCN(c4ccc(F)cc4)CC3)[nH]c2=O)c1` was tested, and the NADPH fluorescence slope was -2.5e-05 (inactive).
For `N#CCCN1CCN(S(=O)(=O)c2ccc(S(=O)(=O)NC3CCCC3)cc2)CC1`, the NADPH fluorescence slope was -3.6e-05 (inactive).
In the case of `O=C(c1ccccc1Br)N1CCN(c2ccccc2)CC1`, the NADPH fluorescence slope is reported as -0.000203 (inactive).
In the case of `O=C(Cc1cccs1)NCc1ccc(F)cc1`, the NADPH fluorescence slope is reported as -3.6e-06 (inactive).
With `CCn1c(SCC(=O)NC)nnc1C(C)C` the NADPH fluorescence slope was -5.6e-05 (inactive).
With `O=C(C1CCC(N2C(=O)C3CC=CCC3C2=O)CC1)N1CCCCC1` (stereo not given) the NADPH fluorescence slope was -5.2e-05 (inactive).
For `O=C1CC(c2ccccc2)Cc2nc(N3CCc4ccccc43)ncc21` (stereo not given), the NADPH fluorescence slope was -1.7e-05 (inactive).
For `Cc1nc2cc(Cl)ccc2n1CCO`, the NADPH fluorescence slope was -1.6e-05 (inactive).
For `O=C(CCCc1cccs1)Nc1nc2c(s1)CCCC2`, the NADPH fluorescence slope was -2.9e-05 (inactive).
`O=C(CN1C(=O)CCS(=O)(=O)c2ccccc21)NCc1ccc(F)cc1` was tested, and the NADPH fluorescence slope was -7.6e-05 (inactive).
`CCN1C(=O)c2cccc3c(NC(=O)c4ccc(S(=O)(=O)N(C)C)cc4)ccc1c23` was tested, and the NADPH fluorescence slope was -4.5e-05 (inactive).
For `Cc1oc(-c2cccc(Cl)c2)nc1CN1CCC(C(=O)N2CCN(c3ccccc3F)CC2)CC1`, the NADPH fluorescence slope was -2.2e-05 (inactive).
With `C=CCOc1ccc(/C=N/n2cncn2)cc1OC` the NADPH fluorescence slope was 2.1e-05 (inactive).
For `Cc1ccc(-c2csc3ncn(-n4c(C)ccc4C)c(=O)c23)o1`, the NADPH fluorescence slope was 3.1e-05 (inactive).
For `c1ccc2c(c1)CNC1(CCCCC1)C2`, the NADPH fluorescence slope was 2.5e-05 (inactive).
In the case of `COc1cc(C2CC(=O)NC3=C2C(=O)CC(C)(C)C3)ccc1O` (stereo not given), the NADPH fluorescence slope is reported as -4.2e-05 (inactive).
`c1cncc(-c2nnc3n2N=C(c2cccs2)CS3)c1` was tested, and the NADPH fluorescence slope was 5.7e-06 (inactive).
For `COC(=O)CCn1nnc(-c2cccs2)n1`, the NADPH fluorescence slope was -5.1e-05 (inactive).
`O=C(CCn1c(=O)sc2ccccc21)Nc1nccs1` was tested, and the NADPH fluorescence slope was 3e-05 (inactive).
`COc1ccc(N(CC(=O)O)S(=O)(=O)c2ccc(OC)c(OC)c2)cc1` was tested, and the NADPH fluorescence slope was 6.8e-05 (inactive).
For `CCC(C)NC(=O)C1c2cc(OC)c(OC)cc2C(=O)N(C)C1c1ccc(OC)cc1` (stereo not given), the NADPH fluorescence slope was -8.1e-06 (inactive).
